From PubChem BioAssay AID720597 (Broad Institute, 2013)
Potency and affinity values are given separately. The source made the active and inactive calls.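 Rule for the calls: active = fitted half-maximal dose no more than twice the top valid tested dose, for compounds that lower signal; inconclusive = fit invalid, or curve flat with activity between -70 and -30; inactive = potency past limit, curve flat within ±30, or signal increasing.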

molecular target: NAD-dependent protein deacylase sirtuin-5, mitochondrial (Homo sapiens) (UniProt Q9NXA8); experiment: blockers of sirtuin-5 peptide desuccinylation – biochemical, fluorescence imaging, cherry-pick, set 6, dose response (AID 720597); conditions: Purified SirT5, succinyl-peptide-AMC/trypsin fluorescence; series mostly up to 15 µM;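 note: lower AMC signal can also come from blocking the trypsin step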
Sequence (Q9NXA8 whole entry, looked up): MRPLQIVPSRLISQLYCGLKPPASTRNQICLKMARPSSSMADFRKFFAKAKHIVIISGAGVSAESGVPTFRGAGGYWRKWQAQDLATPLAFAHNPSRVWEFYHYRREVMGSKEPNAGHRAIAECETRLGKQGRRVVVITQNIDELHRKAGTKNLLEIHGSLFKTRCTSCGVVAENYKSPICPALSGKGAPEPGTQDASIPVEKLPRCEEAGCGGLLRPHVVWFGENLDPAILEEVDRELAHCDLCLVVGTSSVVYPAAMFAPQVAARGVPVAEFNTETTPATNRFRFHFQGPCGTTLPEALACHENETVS

Row | SMILES | outcome
1 | CC(C)C#Cc1cnc2c(c1)C(=O)N([C@H](C)CO)C[C@@H](C)[C@H](CN(C)C(=O)CN1CCOCC1)O2 | inactive
2 | Cc1noc(C)c1S(=O)(=O)Nc1ccc2c(c1)C(=O)N([C@@H](C)CO)C[C@@H](C)[C@H](CN(C)Cc1ccc(Cl)c(Cl)c1)OCCCC[C@@H](C)O2 | inactive
3 | C[C@@H]1CN([C@H](C)CO)C(=O)c2cc(NC(=O)c3ccncc3)ccc2O[C@@H]1CN(C)C(=O)Nc1ccc2c(c1)OCO2 | inactive
4 | C[C@H]1CCCCO[C@H](CN(C)S(=O)(=O)c2ccc(Cl)cc2)[C@@H](C)CN([C@@H](C)CO)C(=O)c2cc(NS(=O)(=O)c3ccc(F)cc3)ccc2O1 | inactive
5 | COc1ccc(NC(=O)N(C)C[C@H]2OCCCC[C@@H](C)Oc3ccc(NC(=O)Cc4ccccc4)cc3C(=O)N([C@H](C)CO)C[C@@H]2C)cc1 | inactive
6 | COc1ccc(NC(=O)Nc2ccc3c(c2)C(=O)N([C@H](C)CO)C[C@@H](C)[C@@H](CN(C)Cc2ccc(C(F)(F)F)cc2)O3)cc1 | inactive
7 | O=C(c1cccnc1)N1CCCCN2[C@H](CO)[C@@H](c3ccc(C#Cc4ccccn4)cc3)[C@@H]2C1 | inactive
8 | Cc1ccc(S(=O)(=O)N(C)C[C@@H]2OCCCC[C@@H](C)Oc3ccc(NS(=O)(=O)c4ccc(F)cc4)cc3C(=O)N([C@H](C)CO)C[C@H]2C)cc1 | inactive
9 | C[C@H](CO)N1C[C@H](C)[C@@H](CN(C)S(=O)(=O)c2ccccc2)Oc2c(cccc2N(C)C)C1=O | inactive
10 | COc1ccc(CN(C)C[C@H]2Oc3c(NS(=O)(=O)c4ccccc4)cccc3C(=O)N([C@@H](C)CO)C[C@H]2C)cc1 | inactive
